# CRFBP-R2 agonist: agonists of human CRF-binding protein/CRF-R2 receptor complex; HEK293 CRF-R2/CRF-BP, calcium dye fluorescence (FLIPR); percent of saturating CRF peptide response; activation, % at 13.2 µM; 350,000 tested, 0.46% active; AID 588473;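 active means activation of at least 50%, plus an integration ratio under a set limit after plate pattern correction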;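 further: plate controls were neutral control wells without compound for no effect and CRF at EC100 for full effect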
# IDE cell inh: inhibitors of human insulin-degrading enzyme in cells; inhibition, % at 5.59 µM; P14735; HEK cells, FAbetaB cleavage, fluorescence polarization; 320,000 tested, 0.41% active; AID 434962;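 active means percent inhibition above the average of all tested compounds plus 3 SD, set per screening campaign, cut at about 16% in these data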;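 further: IDE supplied by intact live HEK cells; FP after avidin binding of uncleaved biotin substrate so inhibition keeps polarization high; 0% = DMSO wells and 100% = 60 µM reference IDE inhibitor Ii1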
# Target sequence (P14735 whole entry, looked up): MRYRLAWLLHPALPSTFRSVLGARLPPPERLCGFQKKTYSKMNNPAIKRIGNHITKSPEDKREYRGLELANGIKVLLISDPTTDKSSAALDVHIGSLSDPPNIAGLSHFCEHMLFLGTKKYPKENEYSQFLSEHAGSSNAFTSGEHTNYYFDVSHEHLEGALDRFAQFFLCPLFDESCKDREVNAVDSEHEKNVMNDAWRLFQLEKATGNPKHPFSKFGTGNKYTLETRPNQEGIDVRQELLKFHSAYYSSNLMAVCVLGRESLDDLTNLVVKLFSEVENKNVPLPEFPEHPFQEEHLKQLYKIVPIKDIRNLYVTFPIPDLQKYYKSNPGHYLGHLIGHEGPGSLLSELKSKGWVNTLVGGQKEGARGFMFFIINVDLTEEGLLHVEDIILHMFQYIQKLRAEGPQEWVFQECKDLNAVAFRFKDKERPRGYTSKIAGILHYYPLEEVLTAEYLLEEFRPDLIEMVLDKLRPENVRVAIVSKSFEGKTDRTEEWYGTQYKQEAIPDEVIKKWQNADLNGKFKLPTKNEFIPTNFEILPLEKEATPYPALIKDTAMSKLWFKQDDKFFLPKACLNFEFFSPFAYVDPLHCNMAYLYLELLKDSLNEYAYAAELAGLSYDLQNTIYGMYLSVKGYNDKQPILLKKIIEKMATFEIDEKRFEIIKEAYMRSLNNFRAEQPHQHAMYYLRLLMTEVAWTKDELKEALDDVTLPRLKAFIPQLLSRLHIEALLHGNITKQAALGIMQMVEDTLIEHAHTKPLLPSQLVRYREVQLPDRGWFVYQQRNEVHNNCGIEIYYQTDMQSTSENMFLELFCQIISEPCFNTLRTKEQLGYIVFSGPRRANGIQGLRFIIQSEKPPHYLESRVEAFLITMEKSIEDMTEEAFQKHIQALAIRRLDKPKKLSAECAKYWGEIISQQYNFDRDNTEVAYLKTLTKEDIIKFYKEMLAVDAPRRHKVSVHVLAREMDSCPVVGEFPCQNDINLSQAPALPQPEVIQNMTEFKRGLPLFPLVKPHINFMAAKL
# IDE cell activ: boosts human insulin-degrading enzyme activity in HEK cells; AID 493087; P14735; FAbeta-B cleavage, fluorescence polarization; 0% vehicle, 100% cell-free pure enzyme wells; 340,000 tested, 0.073% active; activation, % at 5.96 µM;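 active means activation above the mean of all tested compounds plus 3 SD, set per screening campaign, cut at about 17% in these data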
# TPT1 inhibitor: inhibitors of Candida albicans tRNA 2'-phosphotransferase TPT1 | 300,000 tested, 0.81% active | recombinant caTPT1, FP RNA substrate dephosphorylation | inhibition, % at 5 µM;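 active means inhibition above the mean of all tested compounds plus 3 SD, set per screening campaign, cut at about 24% in these data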;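 further: plate controls were DMSO alone for no effect and ferristatin control at 100 nM for full effect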
# RTF Ca sens inh: cardiac RTF calcium desensitization; P19429+P45379; IANBD-labeled cardiac RTF, Ca2+ fluorescence; inhibition, % at 7.15 µM; 340,000 tested, 0.12% active; AID 493244;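 active means inhibition above the mean inhibition of all tested compounds plus 3 SD, cut at about 17% in these data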;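 further: assay run at fixed EC70 calcium of 1.6 mM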
# cardiac RTF act: cardiac RTF calcium sensitization; activation, % at 7.2 µM; IANBD-labeled TnC RTF fluorescence at EC20 calcium; 0% EC20 calcium, 100% full calcium; AID 493008; 340,000 tested, 0.24% active;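 active means activation above the mean over all tested compounds plus 3 SD, cut at about 30% in these data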;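 further: rise in fluorescence read as greater calcium sensitivity of cardiac thin filaments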
# caTPT1 confirm: TPT1 (C. albicans) inhibition, confirmation; inhibition, % at 5 µM; recombinant caTPT1, fluorescence polarization, RNase T1 coupled; 2,400 tested, 74% active; shares compounds with TPT1 inhibitor;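 active means inhibition above the primary screen limit, the mean inhibition of all tested compounds plus 3 SD, cut at about 25% in these data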
# RNase T1 inh: blocks Aspergillus oryzae RNase T1, a TPT1 counter-screen. shares compounds with TPT1 inhibitor. RNase T1 cleavage, fluorescence polarization, 1536-well. inhibition, % at 5 µM. 2,400 tested, 83% active. AID 2153;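 active means inhibition above the solvent-only control well mean plus 3 SD, limit set per screening run, cut at about 23% in these data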;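 further: plate controls were DMSO wells with enzyme for no effect and wells without RNase T1 for full effect; inhibitors block cleavage so intact labeled substrate keeps polarization high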
# Numbers without * were called inactive; . = no result given. The list is not random: actives were taken first. Their share in the collection is about 1.5%.
SMILES,CRFBP-R2 agonist,IDE cell inh,IDE cell activ,TPT1 inhibitor,RTF Ca sens inh,cardiac RTF act,caTPT1 confirm,RNase T1 inh
C[N+]1(C2CCC3CCCC2C3O)CCCC1 (stereo not given),5,2,0,3,-8,-2,.,.
CCCC1=NN2C(=N)/C(=C\c3ccc(SCc4ccco4)o3)C(=O)N=C2S1,33,18*,-35,43*,-28,2,47*,60*
COc1ccc(Nc2nc(-c3cccs3)cs2)c(OC)c1,0,7,-4,1,-1,-2,.,.
N#C/C(C(N)=O)=C1/SC(Cc2ccc(F)cc2)C(=O)N1c1ccccc1 (stereo not given),-2,9,-4,28*,-4,5,4,5
N=c1ccn2c(n1)O[C@H]1[C@@H](CO)[C@H](O)O[C@H]12,-1,3,4,2,-6,0,.,.
O=C(CCl)Nc1ccc(N2CCCCCC2)cc1,0,1,14,-1,-2,1,.,.
N#CC1=C(N)OC2=C(CC/C2=C\c2ccccc2Cl)C1c1ccccc1Cl (stereo not given),91*,3,-6,67*,-37,38*,81*,89*
N#C/C(=C/c1ccc(N2CCOCC2)o1)C(=O)NC1CCCCC1,50*,9,-36,156*,-66,50*,173*,166*
O=C(c1ccc(CS(=O)Cc2ccccc2Cl)o1)N1CCN(C2CCCCC2)CC1 (stereo not given),1,0,1,117*,-6,5,7,4
OCCN(Cc1cccnc1)Cc1ccccn1,5,.,-4,.,-9,6,.,.
CCN(CC)c1ccc(/C=C/c2cc(-c3ccccc3)c3ccccc3n2)cc1,67*,5,-6,94*,-430,320*,87*,90*
Cn1cc(/C=C/C(=O)c2ccccc2)c2ccccc21,1,-2,-2,34*,-16,2,38*,45*
COc1cc(/C=C2/SC(=O)NC2=O)ccc1OC(=O)c1ccco1,-2,-4,1,-1,1,-6,.,.
CC(C)(C)/C(O)=C/c1nc2ccccc2[nH]c1=O,-2,5,5,0,0,0,.,.
O=C(Nc1ccc(Oc2ccccc2)nc1)C1CCCCN1Cc1ccc(OCCO)cc1 (stereo not given),-1,4,0,-1,-4,-2,.,.
O=C(O)CC/C(=N\Nc1ccc([N+](=O)[O-])cc1)c1ccccc1,1,2,2,34*,-15,9,46*,59*
COc1cccc(/C=C/C(=O)c2ccc3c(c2)OCCO3)c1OC,-2,2,6,-4,0,-4,.,.
CC(OC(=O)c1ncc(Cl)c(Cl)c1Cl)C(=O)NC1(C#N)CCCCC1 (stereo not given),-1,8,5,-3,-23,2,.,.
O=C(/C=C/c1ccc([N+](=O)[O-])cc1)/C=C/c1ccco1,.,5,2,27*,2,-2,24,31*
COc1ccc2c(C)cc(SCC(=O)N3CCOCC3)nc2c1,32,11,-1,73*,-22,7,61*,73*
CCOC(=O)C1CCN(C(=O)COC(=O)/C=C/c2ccc([N+](=O)[O-])cc2)CC1,-2,-2,3,.,-2,0,.,.
O=c1c2cc([N+](=O)[O-])ccc2sn1-c1ccccc1,-1,.,.,.,.,.,.,.
Cc1ccc(-c2cc(C(=O)O)c3sc(N4CCCCC4)nc3n2)cc1,1,9,3,27*,4,-5,5,10
CSCc1nc2sc(C(=O)Nc3nc(C)cs3)c(C)c2c(=O)[nH]1,2,2,1,33*,-5,6,39*,51*
CC(=O)c1c(N2CCN(c3ccccc3)CC2)nc(=S)n(-c2ccccc2)c1C,26,6,-2,78*,-12,0,26*,35*
